# From PubChem BioAssay
# An excerpt weighted towards active compounds, which were near 4% of everything screened.
# KKLEB tox: reduces viability of KKLEB cystic fibrosis airway cells. KKLEB CF airway cells viability, ATPlite luminescence, overnight; active compounds read low; cells stimulated with P. aeruginosa culture filtrate. activity change (cytotoxicity), % at 5 µM. hit rate 0.36% among 360,000. AID 602141;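 active = corrected activity change at or below -50% at 5 µM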
# HIF-2a inh: blocks HIF-2a reporter activity; 786-0 RCC cells HIF-2a reporter, luciferase luminescence, overnight; inhibition, % at 18.8 µM; hit rate 0.72% among 360,000; AID 624352;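 active = inhibition of the luminescence signal of 40% or more relative to plate controls, in a single-dose primary screen at 18.75 µM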
# CF NFkB inh: cystic fibrosis NF-kB activation inhibition | KKLEB NF-kB-GFP reporter, PAF-induced, GFP fluorescence overnight | inhibition, % at 5 µM | hit rate 0.86% among 360,000;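 active = at least 50% inhibition at 5 µM, scaled per plate between neutral and stimulator controls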;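 also: PAF is a Pseudomonas aeruginosa culture filtrate used as stimulus; plate controls were PAF-stimulated DMSO wells for no effect and unstimulated DMSO wells for full effect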
# TROY NFkB inh: TROY signaling inhibition; Q293 LMP1-TROYcd NF-kB luciferase reporter, 4 h; inhibition, % at 10 µM; AID 1347056; hit rate 0.98% among 360,000;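 active = compounds whose plate-normalised and pattern-corrected inhibition of the luciferase reporter signal at the single screening dose is 50% or more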
# Peg3 prom inh: inhibitors of Peg3 promoter | inhibition, % at 20 µM | AID 588405 | HeLa PEG-Prom luciferase reporter, luminescence, overnight | hit rate 1.7% among 360,000;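 active = inhibition of at least 50% at 20 µM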
# TWEAK Fn14 block: TWEAK-Fn14 signaling inhibition. TWEAK-stimulated Fn14 reporter cells, luciferase luminescence, 8 h. inhibition, % at 10 µM. AID 1159606. hit rate 2% among 360,000; in the data active = inhibition above about 50%
# Numbers without * were called inactive.
SMILES,KKLEB tox,HIF-2a inh,CF NFkB inh,TROY NFkB inh,Peg3 prom inh,TWEAK Fn14 block
COc1ccc([C@H]2C[C@@H](n3cc(C4CC4)nn3)[C@H](O)CN2CC2CCCCC2)cc1,-3,-6,-8,-13,38,9
COc1ccc(OCCN(C)Cc2ccccc2)cc1,-9,-26,10,-32,-10,-9
ON=C(c1ccccc1)c1ccc2c3c(cccc13)CC2,-15,30,21,16,35,-14
CC(C)(C)c1ccc(C(=O)N2CCN(c3ccc(N4CCOCC4)nn3)CC2)cc1,-11,-1,22,-15,-1,-9
CC(C)(C)C1COc2ccccc2N1C(=O)c1cccc(Cl)c1 (configuration not stated),-15,7,22,23,25,-13
CCOC(=O)C1CCN(C(=O)c2ccc3c(c2)NC(=O)/C(=C\c2cccc(C)c2)S3)CC1,16,-26,-1,50,-1,-12
Cc1ccc(NC(=O)c2sc3ccccc3c2Cl)nc1,-48,-122,8,52*,-89,75*
CC(O)(c1ccc(F)c(F)c1)c1nc(-c2ccc(Cl)cc2)cs1 (configuration not stated),8,2,-14,14,76*,42
COCCn1c(C)cc(C(=O)COC(=O)c2cccnc2SC)c1C,-6,-179,-10,69*,-154,68*
NC(N)=N/N=C(\N=Nc1ccccc1)c1ccc(Cl)cc1,-2,-109,-4,-15,90*,7
Cc1ccc(C(=O)OCC(=O)NC(C)c2ccccc2)cc1C (configuration not stated),14,-6,-28,-24,-10,-4
Cc1ccc(N(CC(=O)Nc2ccc3c(c2)OCCO3)S(=O)(=O)c2c(C)n[nH]c2C)cc1,-36,21,14,-2,-5,26
O=C1NC(Cc2ccccc2)c2nc3ccc(Cl)cc3c(=O)n2-c2cc3ccccc3cc21 (configuration not stated),-8,-10,20,12,17,-19
O=[N+]([O-])c1cc(C(F)(F)F)cc([N+](=O)[O-])c1NCCNC(=S)Nc1ccc(Cl)c(Cl)c1,-29,8,42,58*,53*,22
CN(C)S(=O)(=O)c1ccc(C(=O)NCCN2C(=O)S/C(=C\c3cccnc3)C2=O)cc1,3,-4,-13,3,0,-7
O=[N+]([O-])c1ccc2nc(-[n+]3c(-c4ccccc4)cc(-c4ccccc4)cc3-c3ccccc3)[nH]c2c1,-17,16,23,-7,32,40
Cn1c(=O)c2c(SCC(=O)N3CCCc4ccccc43)nc(C3CC3)nc2n(C)c1=O,-8,20,-20,-5,52*,16
COc1ccc(N2CCOCC2)c(NC(=O)c2cccnc2)c1,0,16,-9,-12,19,0
c1ccc(N2CC3CCc4ccccc4C3=N2)cc1 (configuration not stated),-20,-283,-7,-35,-255,-26
COc1ccc(/C=C2\SC(=S)N(CCCC(=O)Nc3cc(C)on3)C2=O)cc1OC,-3,17,-12,9,14,25
Cc1ccc(N2CC(C(=O)Nc3ccc4c(c3)OCCO4)CC2=O)cc1 (configuration not stated),-2,33,-5,50,10,59*
Cc1nn(-c2cc(N3CCCCCC3)ccc2[N+](=O)[O-])c(=O)c2ccccc12,-8,4,5,-19,8,2
Cc1ccc(C=Nc2ccc(N(C)C)cc2)o1,9,-137,-7,5,-124,62*
Cc1cc(C)c(O)c(-c2n[nH]c3c2C(c2cccc(O)c2)N(Cc2ccco2)C3=O)c1 (configuration not stated),13,30,6,60*,30,17
O=C(NCC1CCCN(Cc2ccc3nonc3c2)C1)c1ccc(F)cc1 (configuration not stated),-7,13,-6,71*,8,7
SMILES,KKLEB tox,HIF-2a inh,CF NFkB inh,TROY NFkB inh,Peg3 prom inh,TWEAK Fn14 block
O=C(c1ccccc1)N(c1ccccc1)c1nccc2ccccc12,17,16,6,-8,6,21
O=S(=O)(Nc1ccc(-c2cn3c(n2)SCC3)cc1)c1cc(F)ccc1F,-12,-9,2,-16,2,-25
CCCCOc1ccc(Br)cc1/C(C)=N/NC1=NCCN1,-18,26,34,31,41,51*
O=C(COc1ccccc1)Nc1nnc(S(=O)(=O)Nc2ccccc2)s1,8,-5,-1,-22,4,0
NC(=O)C1CCCN(C(=O)c2[nH]c(C(F)(F)F)nc2-c2ccccc2)C1 (configuration not stated),-2,7,-6,1,16,-21
Cc1nc(NC(=O)/C=C/c2ccccc2)n[nH]1,-4,21,44,1,92*,86*
O=C(CCCN1C(=O)/C(=C/c2ccccc2Cl)SC1=S)NNC(=O)c1ccccc1,-8,90*,14,57*,34,70*
O=C(Cc1n[nH]c(=O)c2ccccc12)NC(c1ccccc1)c1ccccc1,-1,-8,2,-19,-2,-23
CC1=CC(=O)C=C/C1=C(/c1ccc(O)cc1C)c1ccccc1S(=O)(=O)O,6,9,28,9,79*,0
COc1cc2nc(NCC3CCCO3)n3nc(-c4cccnc4)nc3c2cc1OC (configuration not stated),-5,13,-30,10,55*,-1
CC1CCC2(CC1)NC(=O)N(CC(=O)NC(=O)Nc1ccc3c(c1)OCCO3)C2=O (configuration not stated),12,6,-17,31,-8,50*
CCCCN1C(=O)C(O)(c2ccccc2)c2cc(Br)ccc21 (configuration not stated),-14,8,12,-17,26,22
Cc1ccc(-c2cc(-c3ccccc3)no2)cc1,-32,-121,-18,-26,-233,60*
Cc1cc(NCCCn2ccnc2)n2nc(C)c(-c3ccccc3)c2n1,-23,-203,4,-34,-133,-20
COc1ccc2sc(NC(=O)c3ccco3)nc2c1,-4,-67,-1,42,-55,70*
